According to PubChem BioAssay (NCI):
Compounds without any hit were thinned out: in the full panel of roughly 79,000, 15% have a hit. Activity calls are given as the source filed them. Cut-off read from the data, not from the text of the source: active = growth inhibition above about 70%; inactive = the rest.

Experiments:
[1] = NCI Yeast Anticancer Drug Screen. Data for the rad50 strain (AID 155);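 note: 0% = growth of vehicle-only cultures of the same strain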; conditions: S. cerevisiae rad50 strain growth inhibition; at 50.0 µM; stronger effect = higher value
Outline: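 DNA repair mutant yeast, compound exposure, growth read-out; inhibition is taken relative to vehicle.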

[2] = NCI Yeast Anticancer Drug Screen. Data for the mec2-1 strain (AID 157); conditions: S. cerevisiae mec2-1 strain, at 50.0 µM, stronger effect = higher value
Outline: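 Cells of the genetically defined mec2-1 yeast strain are incubated with test compound. Inhibition of growth is calculated against vehicle-treated controls.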

[3] = NCI Yeast Anticancer Drug Screen. Data for the sgs1 mgt1 strain (AID 161);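 note: 0% = growth of cultures given vehicle only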; conditions: S. cerevisiae sgs1 mgt1 strain, at 50.0 µM, stronger effect = higher value
Outline: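 Genetically altered yeast, compound exposure, growth inhibition relative to vehicle.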

[4] = NCI Yeast Anticancer Drug Screen. Data for the cln2 rad14 strain (AID 165);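 note: 0% = growth equal to vehicle treated cultures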; conditions: S. cerevisiae cln2 rad14 strain, at 50.0 µM, stronger effect = higher value
Outline: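 The screen exposed genetically defined yeast (cln2 rad14) to test compounds and scored growth inhibition relative to vehicle-treated controls.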

[5] = NCI Yeast Anticancer Drug Screen. Data for the bub3 strain (AID 167); conditions: S. cerevisiae bub3 mutant strain, at 50.0 µM, stronger effect = higher value
Outline: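 In this screen, a yeast mutant lacking normal mitotic checkpoint function is challenged with compound. Relative growth versus vehicle gives the inhibition value.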

[6] = NCI Yeast Anticancer Drug Screen. Data for the mlh1 rad18 strain (AID 175); conditions: S. cerevisiae mlh1 rad18 strain growth inhibition; at 50.0 µM; stronger effect = higher value
Outline: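 Compound-treated yeast growth, normalised to vehicle controls. Strain bears defined DNA repair mutations.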

Measured: growth inhibition

CC(=O)OCC(C)(C)C(OC(C)=O)C(C)C (stereo not given)
inactive: [1] 16.1% | [2] 0.75% | [3] 13.8% | [4] -46.8% | [5] -0.5% | [6] 11.2%

CC(=O)N1C(=O)NC(=O)C1(C)C
inactive: [1] -7% | [2] -29.9% | [3] 6.65% | [4] -18.5% | [5] 1.5% | [6] -7.15%

O=C(O)CN1CCN(CC(=O)O)CCN(CC(=O)O)CCN(CC(=O)O)CC1
inactive: [1] -7.95% | [2] -0.55% | [3] 2.9% | [4] -17.6% | [5] 20.4% | [6] 21.6%

N#Cc1cc2ccccc2n(Cc2ccccc2)c1=O
inactive: [1] -8.85% | [2] -9.9% | [3] -9.4% | [4] 7.85% | [5] 3.75% | [6] -9.55%

Cc1cc(NC(C)C)c(C)cc1NC(C)C
inactive: [1] 49% | [2] 31.9% | [3] 47.1% | [4] 21.8% | [5] 33.5% | [6] 43.8%

COC(=O)CC(C)(O)CCCC(C)C (stereo not given)
inactive: [1] 11.2% | [2] -5.15% | [3] 16.9% | [4] -17.9% | [5] 3.9% | [6] -14.2%

COc1cc2c(C)cc(O)cc2c2cc(O)c(C)cc12
active: [6] 91.8%
inactive: [1] 22.6% | [2] -1.55% | [3] -10.3% | [4] -5.9% | [5] -9.9%

O=C(O)c1c(Cl)c(Cl)c(Cl)c(C(=O)O)c1Cl
inactive: [1] -2.05% | [2] 2.2% | [3] 7.25% | [4] -36.1% | [5] 5.85% | [6] 19.2%

N#C/C(=C\c1ccccn1)c1nc(-c2ccc(Cl)cc2)cs1
inactive: [1] -9.6% | [2] -27.9% | [3] -12.7% | [4] -0.1% | [5] 0.5% | [6] -14.6%

COC(=O)C(C(=O)C(=O)Nc1nc2ccc(OC)cc2s1)c1cnc2ccccc2n1 (stereo not given)
inactive: [1] -13.2% | [2] -23.2% | [3] -45% | [4] 22.6% | [5] -7.5% | [6] -6.15%

COC(=O)N1c2ccccc2N(C(=O)OC)c2c1oc1ccccc1c2=O
inactive: [1] 38.2% | [2] 12.6% | [3] 33.6% | [4] 7.3% | [5] 26.5% | [6] 31.9%

FC(F)(F)C(c1ccc(Cl)cc1)c1ccc(Cl)cc1
inactive: [1] 42.6% | [2] 28.8% | [3] 40.6% | [4] 34.5% | [5] 5.95% | [6] 30.6%

O=c1nc2oc(-c3ccccc3)cn2c(=O)n1-c1ncc(-c2ccccc2)o1
inactive: [1] 1.35% | [2] -6.9% | [3] 1.4% | [4] 22.4% | [5] 8.1% | [6] 6.05%

Cc1cc(Br)c2c(c1N)C(=O)c1ccccc1C2=O
inactive: [1] 23.6% | [2] 35% | [3] 31.4% | [4] -7.75% | [5] 7.1% | [6] 15.6%

O=C(Nc1ccc(F)cc1)Nc1ccc(F)cc1
inactive: [1] 3.4% | [2] -10.9% | [3] -3.25% | [4] -43.7% | [5] -32.9% | [6] -16.6%

Nc1nc(-c2cc(-c3ccco3)nc(N)n2)cc(-c2ccco2)n1
inactive: [1] -8.2% | [2] -13.6% | [3] -20.8% | [4] -17.8% | [5] -35.6% | [6] -17.6%

O=C(O)/C=C/c1c(Cl)cccc1Cl
inactive: [1] -14.6% | [2] -8.05% | [3] -11.9% | [4] -37.2% | [5] -18.1% | [6] -5.8%

CCCCOP(=O)(OCCCC)/C(C#N)=C/c1ccco1
inactive: [1] -67.7% | [2] -65.6% | [3] -50.1% | [4] -42.1% | [5] -29.8% | [6] -79.4%

COc1ccc(C(=O)NC(=S)Nc2cccc([N+](=O)[O-])c2)cc1
inactive: [1] -7.3% | [2] 29.9% | [3] 35.5% | [4] -21.6% | [5] 24.6% | [6] 27.7%

Cc1ccc(OCC2OC(n3cnc4nc(Nc5ccc(Cl)c(Cl)c5)nc(Cl)c43)CC2Oc2ccc(C)cc2)cc1 (stereo not given)
inactive: [1] 6.9% | [2] 10.8% | [3] -40.2% | [4] 14.1% | [5] -20.3% | [6] -33%

Cc1ccc(N2C(=O)/C(=C/c3ccc(N(CCC#N)CCC#N)cc3C)N=C2c2cc([N+](=O)[O-])ccc2Cl)cc1
inactive: [1] 8.85% | [2] 14.5% | [3] 32.6% | [4] 35.2% | [5] 30.4% | [6] 19.9%

COc1ccc2c(c1)OC(OC)(c1ccc(OC)c(OC)c1)C(O)(OC)C2=O (stereo not given)
inactive: [1] 39.4% | [2] 14.8% | [3] 27.6% | [4] 19.6% | [5] 11.8% | [6] 29%

COc1ccc(N2C(=O)C3c4[nH]c5ccccc5c4C4CCCCCCC4C3C2=O)cc1 (stereo not given)
inactive: [1] 50.1% | [2] 25.9% | [3] 22.6% | [4] -8.9% | [5] 11.9% | [6] 28.6%

O=C(CCC(=O)Oc1ccccc1)Oc1ccccc1
inactive: [1] -15.9% | [2] -1.1% | [3] -31.6% | [4] 3.2% | [5] 28.3% | [6] 13.7%

C=CCNC(=S)/N=C\c1c(C)[nH]n(-c2ccccc2)c1=O
inactive: [1] -23.8% | [2] -27.2% | [3] -24.6% | [4] -17.6% | [5] -17.6% | [6] -5.7%

CN1NC(=O)CC1c1ccccc1 (stereo not given)
inactive: [1] 18.9% | [2] -3.65% | [3] -10.8% | [4] 11.1% | [5] 0.25% | [6] 5.45%

Cc1ccc(S(=O)(=O)NNCCC#N)cc1
inactive: [1] -5% | [2] 6.05% | [3] -4.35% | [4] -0.15% | [5] -4.9% | [6] 7.75%

COCn1ccnc1C(=O)c1ccccc1
inactive: [1] -11.4% | [2] -13.8% | [3] -9.65% | [4] -27.1% | [5] -7.25% | [6] -5.15%

COC1CCC2C(C1)C(C1CCCCC1)C1CCCCC1C2C1CCCCC1 (stereo not given)
inactive: [1] -1.1% | [2] 8.05% | [3] -14.6% | [4] -7.25% | [5] -0.9% | [6] -7.65%

O=C1NC(=O)C(c2ccsc2)(c2cccs2)N1 (stereo not given)
inactive: [1] 20.9% | [2] -9.3% | [3] 1% | [4] 14.3% | [5] 5.05% | [6] -1.65%

COC(=O)C1OC(O[C@H]2CC[C@]3(C)[C@H]4CC=C5[C@@H]6CC(C)(C)CC[C@]6(C(=O)OC)[C@H](O)C[C@@]5(C)[C@]4(C)CC[C@H]3C2(C)C)C(O)C(O)C1O (stereo not given in full)
inactive: [1] 14.4% | [2] 37.6% | [3] 26.6% | [4] 26.4% | [5] 21.4% | [6] 33.4%

CCc1cccc(C)c1NC(=O)C(=O)CC(=O)CS(=O)(=O)c1ccc(C)cc1
inactive: [1] -13.4% | [2] -15.2% | [3] -6% | [4] -0.8% | [5] -8.8% | [6] 12.5%

COc1ccccc1OC(C)=O
inactive: [1] -5.2% | [2] -14.4% | [3] -2.3% | [4] -8.2% | [5] -1.35% | [6] 17.9%

CCOc1ccc2[nH]c(C)c(CC(=O)O)c2c1
inactive: [1] -3.7% | [2] -9.25% | [3] -13.5% | [4] -16.4% | [5] 9.3% | [6] -7.2%

Cc1ccc2c(c1)C(C1=CCCc3ccc(C)cc31)=CCC2
inactive: [1] 10.2% | [2] -16.5% | [3] 9.05% | [4] 10.3% | [5] 8.2% | [6] 13.8%

CN(C)c1ccc(/C=C(\C#N)C(=O)c2ccccc2)cc1
inactive: [1] -9.8% | [2] 8.25% | [3] 8.9% | [4] -7.15% | [5] 6.85% | [6] 22.9%

CC(=O)NC(C=O)C(O)C(O)C(O)CO (stereo not given)
inactive: [1] -29.4% | [2] -24.8% | [3] -11.1% | [4] -16.2% | [5] -7% | [6] 2.25%

Cc1nc(N)nc(-c2ccccc2)c1N=Nc1ccccc1Br
inactive: [1] 5.55% | [2] 0.15% | [3] 4.4% | [4] -6.95% | [5] -0.85% | [6] 11.8%

Cc1ccccc1NCc1ccccc1[N+](=O)[O-]
inactive: [1] 23.9% | [2] 11.1% | [3] 14.8% | [4] -28.6% | [5] -14.6% | [6] 18.9%

COc1ccc(C(CC(=O)O)c2ccc(OC)c(OC)c2)c(OC)c1 (stereo not given)
inactive: [1] 3.4% | [2] -1.25% | [3] -6.65% | [4] -59.9% | [5] -1.6% | [6] 5.15%
